The target in experiment [1] is Aldehyde dehydrogenase, mitochondrial (Homo sapiens) (UniProt P05091). Description: qHTS for Inhibitors of the Aldehyde Dehydrogenase Family (ALDH2) Confirmatory screens (AID 2061303; active = well fitted inhibition curve with a large enough effect; title and protocol of this record describe different tests; note: nearly all actives have a fitted effect of over 45% in size; note: potency is the fitted concentration of half-maximal effect). (qHTS replaces the single test concentration by a dilution series.)
Experiment [2] can be described thus: qHTS for Inhibitors of the Aldehyde Dehydrogenase Family (ALDH1A2, ALDH1A3, ALDH2, ALDH3A1) (AID 2061307). For Potency: test system not described further here; potency is the fitted concentration of half-maximal effect. Note: nearly all actives have a fitted effect of over 50% in size.
The target in experiment [3] is Aldehyde dehydrogenase, mitochondrial (Homo sapiens) (UniProt P05091). In words: qHTS for Inhibitors of the Aldehyde Dehydrogenase Family (ALDH2) Primary screen (AID 2061308). Note: nearly all actives have a fitted effect of over 55% in size. Note: potency is the fitted concentration of half-maximal effect.
In experiment [4] the target is Retinaldehyde dehydrogenase 3 (Homo sapiens) (UniProt P47895). In words: qHTS for Inhibitors of the Aldehyde Dehydrogenase Family (ALDH1A3) Confirmatory screens (AID 2061311). Note: nearly all actives have a fitted effect of over 60% in size. Note: potency is the fitted concentration of half-maximal effect.
Experiment [5] addresses Retinal dehydrogenase 2 (Homo sapiens) (UniProt O94788). Description: qHTS for Inhibitors of the Aldehyde Dehydrogenase Family (ALDH1A2) Confirmation screens (AID 2061314). Note: nearly all actives have a fitted effect of over 65% in size. Note: potency is the fitted concentration of half-maximal effect.
The target in experiment [6] is Retinaldehyde dehydrogenase 3 (Homo sapiens) (UniProt P47895). In words: qHTS for Inhibitors of the Aldehyde Dehydrogenase Family (ALDH1A3) Primary screen (AID 2061315).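 Note: plate controls were DMSO vehicle for no effect and reference inhibitor for full effect.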
The target in experiment [7] is Aldehyde dehydrogenase 1A1 (Homo sapiens) (UniProt P00352). Description: qHTS for Inhibitors of the Aldehyde Dehydrogenase Family (ALDH1A1) Confirmatory screens (AID 2061316). Note: nearly all actives have a fitted effect of over 65% in size. Note: potency is the fitted concentration of half-maximal effect.
Experiment [8] in a line: BET inhibitor-based combinations targeting novel dependencies in MECOM-rearranged (r) AML: SET-2 cell line (AID 2202231).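 Note: plate controls were DMSO treated cells for no effect and wells without cells for full effect; nearly all actives have a fitted effect of over 35% in size.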 The conditions noted are these: SET-2 AML cells viability, CellTiter-Glo luminescence, 48 h; viability: stronger effect = lower value, series mostly up to about 46 µM. In short, it runs like this: (§1)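 Cells were plated at 500 per well and exposed to an 11-point dose series of each drug for 48 hr. Viability was measured by CellTiter-Glo luminescence, normalized to DMSO and empty-well controls, and summarized as AUC and per-cell-line Z-AUC.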
(In general: Cellular ATP, detected with luciferase, serves as a proxy for viable cell number.)

Experiment [9] in a line: BET inhibitor-based combinations targeting novel dependencies in MECOM-rearranged (r) AML: UCSD-AML1 cell line (AID 2202235).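 Note: series mostly up to about 46 µM; plate controls were DMSO vehicle wells for no effect and blank wells for full effect; nearly all actives have a fitted effect of over 40% in size.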 In outline:
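Activity is given as area under the curve and as Z-AUC, mean-centred within each cell line. It comes from 11-point dose curves normalized to DMSO and empty wells. CellTiter-Glo luminescence was read after 48 hr drug exposure of 500 cells/well.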

Experiment [10] in a line: BET inhibitor-based combinations targeting novel dependencies in MECOM-rearranged (r) AML: AML-191 cell line (AID 2202236;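 note: plate controls were vehicle wells for no effect and wells without cells for full effect; nearly all actives have a fitted effect of over 35% in size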). In outline:
as §1

The nature of experiment [11]: BET inhibitor-based combinations targeting novel dependencies in MECOM-rearranged (r) AML: AML-194 cell line (AID 2202237;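 note: plate controls were vehicle wells for no effect and wells without cells for full effect; nearly all actives have a fitted effect of over 40% in size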). In outline:
as §1

The values below come from PubChem BioAssay (NCATS).

In general, viability refers to a read-out of living cells in per cent, often relative to untreated cells.

Each structure is given as a SMILES string. Inconclusive results are not listed. A number with no mark means an inactive call. The source made the active and inactive calls. Unless noted, calls come from the whole dose curve; as a rule, active = well fitted curve in the direction sought with a large enough effect; inconclusive = small, poorly fitted or top-dose-only effect, or another doubt; inactive = no such curve, though single readings can be large; an effect the other way counts as inactive or inconclusive.

As to `CCc1nnc(-c2cnn(C)c2N)n1CCCn1ccnc1`, the Potency result in experiment [1], in experiment [2], in experiment [3], in [4], in experiment [5] and in [6] was “inactive” throughout. For the same compound, the Potency entry in experiment [7] was “inactive”.

Turning to `COc1ccc(C2Nc3ccccc3C(=O)N2CCO)cc1COc1ccc(NC(C)=O)cc1` (stereo not given), the Potency is 2 µM (active) in experiment [1]; 3.18 µM (active) in experiment [2]; 10 µM (active) in [4]; 14.2 µM (active) in experiment [5]; 22.5 µM (active) in experiment [7]. For the same compound, the Potency entry in experiment [3] and in experiment [6] was “inactive” each time.

In the case of `O=C(O)c1ccc2c(c1)C(=O)N([C@H](Cc1ccc(F)cc1)C(=O)O)C2=O`, the Potency entry in experiment [1], in experiment [2], in experiment [3], in [4], in experiment [5] and in experiment [6] was “inactive” each time. For the same compound, the Potency entry in experiment [7] was “inactive”.

As to `CCCCN(CCCNC(=S)NCCCc1cnc[nH]1)c1ccc(Br)cn1`, the Potency in [1] is 22.4 µM (active); in experiment [2] it was 12.6 µM (active); in experiment [4], 14.1 µM (active); in [5], 8.96 µM (active). Further, the Potency result in experiment [3], in [6] and in experiment [7] was “inactive” each time.

Consider `CC(=O)NCCC(=O)N[C@@H](CCC(N)=O)C(=O)N[C@@H](CO)C(=O)N[C@@H](CCC(N)=O)C(=O)N[C@@H](CCC(N)=O)C(=O)N[C@H](C(=O)N[C@@H](Cc1ccccc1)C(=O)N[C@]1(C)CCCCCCC=CCCC[C@@](C)(C(=O)N[C@@H](CCC(N)=O)C(=O)N[C@@H](CC(N)=O)C(N)=O)NC(=O)[C@H](CC(C)C)NC(=O)[C@H](CC(C)C)NC(=O)[C@@H](CCCNC(=N)N)NC(=O)[C@H](Cc2c[nH]c3ccccc23)NC(=O)[C@H](CC(C)C)NC(=O)[C@H](CC(N)=O)NC1=O)[C@H](C)O`, for which the Potency result in [1], in experiment [2], in [3], in [4], in [5] and in experiment [6] was “inactive” each time. The Potency result in experiment [7], in experiment [9], in experiment [10] and in experiment [11] was “inactive” throughout. The viability in [8] was 109%.

Regarding `Oc1ccc(Oc2ccccc2F)c2cccnc12`, the Potency in experiment [1] is 4.49 µM (active); in experiment [2], 17 µM (active); in experiment [4], 2.01 µM (active); in experiment [5], 2.01 µM (active); in [7], 5.04 µM (active). Moreover, the Potency result in experiment [3] was “inactive”.

With `N#Cc1ccc(-c2ccc(C3Nc4ccccc4C(=O)N3O)o2)cc1` (stereo not given), the Potency in experiment [1] was 1.26 µM (active); in experiment [2] it was 3.18 µM (active); in experiment [3] it was 1.26 µM (active); in experiment [4], 5.04 µM (active); in experiment [5], 3.18 µM (active); in [7] it was 3.57 µM (active). Besides, the Potency result in experiment [6] is “inactive”.

As to `O=C(O)c1cccc(-c2noc(-c3cccc(C(F)(F)F)c3)n2)c1`, the Potency entry in experiment [1], in experiment [3], in experiment [5] and in experiment [7] was “inactive” in each case. For the same compound, the Potency is 0.956 µM (active) in experiment [2] and 0.504 µM (active) in [4].

Take `CCC(=O)C1CCCN(C(=O)CC(c2ccc3c(c2)OCO3)c2c(O)cc(OC)cc2OC)C1` (stereo not given): the Potency entry in experiment [1], in experiment [2], in [3], in experiment [4], in experiment [5] and in experiment [6] was “inactive” in each case. Further, the Potency result in [7] is “inactive”.

`O=C(C1CCN(c2nc(-c3ccc(Br)cc3)cs2)CC1)N1CCNCC1`: the Potency entry in experiment [1], in [2], in [3], in experiment [4], in [5] and in [6] was “inactive” throughout. Further, the Potency in experiment [7] was 25.2 µM (active).

Regarding `O=C1NC(=O)/C(=C/c2cccn2-c2ccc(P(O)O)cc2)N1`, the Potency result in experiment [1], in [2], in [3], in experiment [4], in experiment [5] and in experiment [6] was “inactive” each time. In addition, in experiment [7], the Potency entry was “inactive”.

Turning to `COc1ccc(C2=Nn3c(nnc3-c3cc(OC)ccc3OC)SC2)c(OC)c1`, the Potency entry in experiment [1], in experiment [3], in experiment [4], in experiment [5] and in [6] was “inactive” each time. In addition, the Potency in experiment [2] was 17.9 µM (active); in [7] it was 6.34 µM (active).

As for `O=C(CSc1nnc(-c2cccc(S(=O)(=O)N3CCCC3)c2)n1-c1ccccc1)Nc1ccc(F)cc1`, the Potency result in experiment [1], in experiment [2], in [3], in [4], in experiment [5] and in experiment [6] was “inactive” each time. The Potency result in experiment [7] is “inactive”.

As for `C=C1CC[C@@H]2[C@](C)(CO)[C@H](O)CC[C@@]2(C)[C@@H]1CC(=O)C1=CCOC1=O`, the Potency result in [1], in experiment [2], in [3], in experiment [4], in experiment [5] and in experiment [7] was “inactive” throughout.

For the compound `COc1ccc(C2=Nn3c(nnc3-c3cccc(OC)c3OC)SC2)cc1`, the Potency entry in experiment [1], in [2], in [3], in experiment [4], in experiment [5] and in experiment [6] was “inactive” throughout. The Potency result in experiment [7] is “inactive”.

Consider `OCc1cccc(-c2noc(-c3ccccc3F)n2)c1`, for which the Potency entry in experiment [1], in experiment [3], in [5] and in [7] was “inactive” in each case. Moreover, the Potency in experiment [2] is 10.7 µM (active); in [4], 5.65 µM (active).

With `Cc1ccc2nc3sc(C(=O)NCc4ccco4)cc3cc2c1`, the Potency is 12.7 µM (active) in experiment [1]; 11.3 µM (active) in experiment [2]; 10.1 µM (active) in experiment [4]; 7.12 µM (active) in experiment [5]; 7.12 µM (active) in [7]. Further, the Potency entry in [3] and in experiment [6] was “inactive” in each case.

Regarding `Cc1ccc(-c2cc(C(=O)N3CCCCC3)c3ccccc3n2)cc1C`, the Potency entry in experiment [1], in [2], in [3], in [4], in experiment [5] and in [6] was “inactive” throughout. Moreover, the Potency result in experiment [7] was “inactive”.

For the compound `Cc1cccc2c(C(=O)O)cc(Cl)nc12`, the Potency entry in [1], in experiment [2], in [3], in experiment [4], in experiment [5] and in experiment [6] was “inactive” in each case. Moreover, in experiment [7], the Potency entry is “inactive”.

For the compound `Cc1ccc2nc(-c3ccccn3)c(Nc3ccccc3C)n2c1`, the Potency entry in experiment [1], in experiment [2], in experiment [3], in [4], in experiment [5] and in [6] was “inactive” throughout. In addition, the Potency result in experiment [7] was “inactive”.
